ssDAF12 agonist: activates DAF-12 receptor from parasite S. stercoralis; actives 1% (n = 370,000); activation, % at 6.8 µM; HEK293 ssDAF-12/GRIP1 lit1-tk-luc reporter, luminescence; % of 3 µM dafachronic acid response;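 active means activation above the mean over all tested compounds plus 3 SD, cut at about 0.9% in these data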
Wnt act: activates Wnt/beta-catenin signaling in a reporter cell assay; actives 1.2% (n = 300,000); activation, % at 9.35 µM; activator, plate reader; in the data active means activation above about 30%, passing the limit was not always enough
hcDAF-12 act: activators of H. contortus DAF-12 nuclear receptor | HEK293 hcDAF-12 lit1-tk-luc reporter, luminescence; 0% DMSO, 100% Δ7-dafachronic acid | activation, % at 6.8 µM | actives 1.4% (n = 370,000) | AID 652067;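 active means activation above the mean of all tested compounds plus 3 SD, cut at about 5.5% in these data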
esBAF inh: blocks esBAF chromatin remodeling in mouse ES cells; Bmi1-luciferase knock-in reporter, 24 h; 100% = twice the neutral-well signal; reporter increase, % at 12.5 µM; actives 2% (n = 350,000); in the data active means activation above about 40%;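 further: a rise in the Bmi1 reporter signal indicates esBAF inhibition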
DAX1 StAR inh: DAX1 (NR0B1) inhibition, primary screen; HEK293T StAR-luciferase reporter, SF-1/DAX-1 repression relief; inhibition, % at 6.8 µM; actives 1.1% (n = 370,000);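 active means inhibition above the mean over all tested compounds plus 3 SD, cut at about 3.6% in these data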;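 further: higher inhibition means more luminescence from relief of DAX-1 repression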
hgDAF-12 ag: activates the H. glycines DAF-12 receptor ligand-binding domain. HEK293 GAL4-hgDAF12 UAS-luciferase reporter, agonist luminescence; normalized to butyrate control. activation, % at 6.8 µM. actives 1.8% (n = 370,000). AID 687014;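 active means activation above a cutoff set at the mean of all screened compounds plus 3 SD, cut at about 10% in these data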
Large screens that a line does not name were inactive. An excerpt weighted towards active compounds, which were near 4.2% of everything screened.

CN(C)S(=O)(=O)c1cccc(-c2csc(N/N=C/c3ccco3)n2)c1	none
O=C(CCc1ccccc1)c1ccc2c(c1)OCCCO2	esBAF inh 76 (no result: Wnt act)
Cc1ccc(-c2nc(N3CCN(C)CC3)c3ccccc3n2)cc1	hcDAF-12 act 6.3
C[C@H](CO)N1C[C@H](C)[C@@H](CN(C)C(=O)c2ccc(F)cc2)OCc2ccccc2-c2ccccc2C1=O	none (no result: ssDAF12 agonist, Wnt act, hcDAF-12 act, DAX1 StAR inh, hgDAF-12 ag)
COc1ccccc1C(=O)NNC(=O)c1ccc2ccccc2c1O	none
O=C(Nc1nc(-c2ccccn2)cs1)C1CC1	esBAF inh 46
Cc1cccc2cc(-c3nc4c(C)cccn4c3NCc3ccco3)c(=O)[nH]c12	none
Cc1[nH]c2ccccc2c1CC(=O)Nc1ccc(Nc2ccccc2)cc1	none (no result: esBAF inh)
O=C(O)c1ccc(Nc2nc3c(s2)CCCC3)cc1	none (no result: esBAF inh)
CC(C)(C)n1cnc2cc(NC(=O)c3ccccc3)ccc21	hgDAF-12 ag 11
CCNC(=O)[C@@H]1[C@@H](CO)[C@@H]2Cn3c(ccc(C4=CCCC4)c3=O)[C@@H]2N1C(=O)CC1CC1	none (no result: ssDAF12 agonist, Wnt act, hcDAF-12 act, DAX1 StAR inh, hgDAF-12 ag)
CO[C@H]1CN(C)C(=O)c2ccc(NS(C)(=O)=O)cc2OC[C@@H](C)N(C(=O)C2CCC2)C[C@H]1C	none (no result: ssDAF12 agonist, Wnt act, hcDAF-12 act, DAX1 StAR inh, hgDAF-12 ag)
O=C(NCC[C@H]1CC[C@@H](NC(=O)c2cccnc2)[C@H](CO)O1)Nc1ccc(C(F)(F)F)cc1	none (no result: ssDAF12 agonist, Wnt act, hcDAF-12 act, DAX1 StAR inh, hgDAF-12 ag)
Cc1occc1C(=O)Nc1ccc2c(c1)OCO2	none (no result: Wnt act, esBAF inh)
O=C(Nc1ccc(/C=C/c2nc3ccccc3o2)cc1)c1cccc(C(F)(F)F)c1	none (no result: Wnt act, esBAF inh)
CCOc1c(Cl)cc(C2NC(=O)NC(C)=C2C(=O)NCc2ccccc2)cc1OC (stereo unspecified)	esBAF inh 50 (no result: Wnt act)
Cc1cccc(NC(=O)Nc2ccc3c(c2)C(=O)N(C)[C@@H]2CC[C@H](CC(=O)O)O[C@@H]2CO3)c1	none (no result: ssDAF12 agonist, Wnt act, hcDAF-12 act, DAX1 StAR inh, hgDAF-12 ag)
CCN(C(=O)CSC1=Nc2ccccc2C2CC=NN12)C1CCS(=O)(=O)C1 (stereo unspecified)	hcDAF-12 act 5.8 (no result: esBAF inh)
O=C(Nc1nc(-c2ccncc2)cs1)c1ccco1	esBAF inh inconclusive
C[C@@H]1CN([C@H](C)CO)S(=O)(=O)c2ccc(C3=CCCCC3)cc2O[C@@H]1CN(C)Cc1ccccc1F	none (no result: ssDAF12 agonist, Wnt act, hcDAF-12 act, DAX1 StAR inh, hgDAF-12 ag)
O=C1C(=Cc2ccc(Br)o2)C(=O)c2ccccc21	esBAF inh 64 (no result: ssDAF12 agonist, Wnt act, hcDAF-12 act, DAX1 StAR inh, hgDAF-12 ag)
CN(C)CC(=O)N[C@@H]1CC[C@H](CCNC(=O)C2CCCC2)O[C@@H]1CO	none (no result: ssDAF12 agonist, Wnt act, hcDAF-12 act, DAX1 StAR inh, hgDAF-12 ag)
O=C(N[C@@H]1CC[C@H](CCn2cc(C3CCCCC3)nn2)O[C@@H]1CO)c1cccnc1	none (no result: ssDAF12 agonist, Wnt act, hcDAF-12 act, DAX1 StAR inh, hgDAF-12 ag)
O=C(Nc1nccs1)c1ccccn1	none (no result: esBAF inh)
O=C(/C=C/c1ccc([N+](=O)[O-])cc1)Nc1cccnc1	Wnt act 38
CC(C)NC(=O)N[C@H]1C=C[C@H](CC(=O)N2CCCCC2)O[C@@H]1CO	none (no result: ssDAF12 agonist, Wnt act, hcDAF-12 act, DAX1 StAR inh, hgDAF-12 ag)
CC(=O)N1CCN(c2nnc(-c3ccc(C)cc3)c3ccccc23)CC1	ssDAF12 agonist 1.1
CCCOc1cccc(C(=O)Nc2cccc3ncccc23)c1	none
NCCCn1c(C(=O)c2cc(Cl)c(N)c(Cl)c2)c2ccc(C(F)(F)F)cc2[n+]1[O-]	hcDAF-12 act 6.5
O=C(Nc1ccccn1)c1ccc(Cl)c(S(=O)(=O)N2CCCC2)c1	esBAF inh 56
Cc1ccc2oc(=O)n(CCCOc3ccccc3)c2c1	Wnt act 42
C[C@@H]1CN([C@H](C)CO)C(=O)Cc2cc(NC(=O)Cn3cnnn3)ccc2O[C@@H]1CN(C)Cc1ccncc1	none (no result: ssDAF12 agonist, Wnt act, hcDAF-12 act, DAX1 StAR inh, hgDAF-12 ag)
O=C(COc1ccccc1)NCC(c1ccco1)N1CCN(c2ccccc2)CC1 (stereo unspecified)	hgDAF-12 ag 11.9
Cc1cc(NC(=O)c2ccoc2C)ccc1Br	Wnt act 57, esBAF inh 88, DAX1 StAR inh 3.7
O=C(/C=C/c1cccs1)c1ccc([N+](=O)[O-])cc1	none
O=C(N/N=C/c1cn(-c2ccccc2)nc1-c1cccnc1)c1cccnc1	none (no result: esBAF inh)
CSc1ncc(C(=O)Nc2ccc(C(C)=O)cc2)c(C)n1	esBAF inh 52
Cc1ccc2c(c1)NC(=O)c1cccnc1N2	esBAF inh 63.3
N/C(=N\OC(=O)c1ccco1)c1ccccc1	Wnt act 36, esBAF inh inconclusive
Cc1cccc(NC(=O)/C=C/c2cccs2)n1	hcDAF-12 act 6.2, hgDAF-12 ag 13 (no result: Wnt act)

Screens as filed in PubChem BioAssay.
